Laboratory results reported in PubChem BioAssay (NCI).
This is part of a sample that, as a whole, favours compounds with a hit. Of some 83,000 tested, about 20% had one in any assay.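 For each line, cells grew in 96-well plates with the test compound present at a single concentration for 48 hours.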 Calls of active or inactive are those of the source. How the source made its calls: active means growth percent below 10; inactive means the rest.

Key:
Test in all cases: NCI-60 one-dose screen, 48 h (100 = growth as untreated, 0 = no growth, -100 = all killed)
HCT-15 colon = system: HCT-15 colon
HT29 colon = system: HT29 colon
SNB-75 CNS = system: SNB-75 CNS
SNB-19 CNS = system: SNB-19 CNS
U251 CNS = system: U251 CNS
PC-3 prostate = system: PC-3 prostate
SK-MEL-5 melanoma = system: SK-MEL-5 melanoma
UACC-62 melanoma = system: UACC-62 melanoma
LOX IMVI melanoma = system: LOX IMVI melanoma
SK-MEL-28 melanoma = system: SK-MEL-28 melanoma
SK-MEL-2 melanoma = system: SK-MEL-2 melanoma
EKVX NSCLC = system: EKVX NSCLC
SN12C renal = system: SN12C renal
TK-10 renal = system: TK-10 renal
ACHN renal = details: 10 µM unless noted
A498 renal = system: A498 renal
CCRF-CEM leukemia = system: CCRF-CEM leukemia
MOLT-4 leukemia = system: MOLT-4 leukemia
UO-31 renal = system: UO-31 renal
CAKI-1 renal = details: 10 µM unless noted

Measured: growth

CCN(Cc1ccccc1)c1ccc(/C=C2\COc3ccccc3C2=O)cc1
active: HT29 colon; 100 µM 5.56% | SK-MEL-5 melanoma; 100 µM 6.96%
inactive: HCT-15 colon; 10 µM 94% | HCT-15 colon; 100 µM 23.6% | HT29 colon; 10 µM 99.7% | SNB-75 CNS; 10 µM 93.2% | SNB-75 CNS; 100 µM 57.6% | SNB-19 CNS; 10 µM 98.9% | SNB-19 CNS; 100 µM 50.4% | U251 CNS; 10 µM 96% | U251 CNS; 100 µM 19.1% | PC-3 prostate; 10 µM 87.1% | PC-3 prostate; 100 µM 26.5% | SK-MEL-5 melanoma; 10 µM 102% | UACC-62 melanoma; 10 µM 87% | UACC-62 melanoma; 100 µM 31% | LOX IMVI melanoma; 10 µM 96.3% | LOX IMVI melanoma; 100 µM 37.5% | SK-MEL-28 melanoma; 10 µM 99.9% | SK-MEL-28 melanoma; 100 µM 53.1% | SK-MEL-2 melanoma; 10 µM 102% | SK-MEL-2 melanoma; 100 µM 21.8% | EKVX NSCLC; 10 µM 102% | EKVX NSCLC; 100 µM 36.9% | SN12C renal; 10 µM 94.5% | SN12C renal; 100 µM 53.2% | TK-10 renal; 10 µM 119% | TK-10 renal; 100 µM 53.3% | ACHN renal 101% | A498 renal; 10 µM 91.3% | A498 renal; 100 µM 40.2% | CCRF-CEM leukemia; 10 µM 104% | CCRF-CEM leukemia; 100 µM 15% | MOLT-4 leukemia; 10 µM 78.6% | MOLT-4 leukemia; 100 µM 10.5%

COc1ccc(C(=O)/C=C/c2ccc(OCc3cccc(C(F)(F)F)c3)c(OC)c2)cc1OC
inactive: HCT-15 colon; 10 µM 73% | HCT-15 colon; 100 µM 14.4% | HT29 colon; 10 µM 54.3% | HT29 colon; 100 µM 19.6% | SNB-75 CNS; 10 µM 93.6% | SNB-19 CNS; 10 µM 93.9% | U251 CNS; 10 µM 75% | PC-3 prostate; 10 µM 69.1% | SK-MEL-5 melanoma; 10 µM 76.5% | UACC-62 melanoma; 10 µM 78.4% | UACC-62 melanoma; 100 µM 20.7% | LOX IMVI melanoma; 10 µM 51% | LOX IMVI melanoma; 100 µM 10% | SK-MEL-28 melanoma; 10 µM 101% | SK-MEL-28 melanoma; 100 µM 46.3% | SK-MEL-2 melanoma; 10 µM 89.1% | SK-MEL-2 melanoma; 100 µM 32.6% | EKVX NSCLC; 10 µM 114% | EKVX NSCLC; 100 µM 16.1% | SN12C renal; 10 µM 97% | SN12C renal; 100 µM 17% | UO-31 renal; 10 µM 67.2% | UO-31 renal; 100 µM 24.6% | TK-10 renal; 10 µM 117% | ACHN renal 93.4% | A498 renal; 10 µM 93.9% | CCRF-CEM leukemia; 10 µM 51.1% | CCRF-CEM leukemia; 100 µM 12.6% | MOLT-4 leukemia; 10 µM 42.2%
active: SNB-75 CNS; 100 µM -27.5% | SNB-19 CNS; 100 µM -21.9% | U251 CNS; 100 µM -51.7% | PC-3 prostate; 100 µM -7.78% | SK-MEL-5 melanoma; 100 µM -34.4% | TK-10 renal; 100 µM 7.32% | A498 renal; 100 µM -12.8% | MOLT-4 leukemia; 100 µM -3.95%

CC(=O)/C=C/c1ccc(N(CCO)Cc2ccc(C(C)(C)C)cc2)cc1
active: HCT-15 colon; 100 µM -83% | HT29 colon; 100 µM -81.5% | SNB-75 CNS; 100 µM -92.3% | SNB-19 CNS; 100 µM -89.9% | U251 CNS; 100 µM -100% | PC-3 prostate; 100 µM -90.3% | SK-MEL-5 melanoma; 100 µM -99.5% | UACC-62 melanoma; 100 µM -86.3% | LOX IMVI melanoma; 100 µM -100% | SK-MEL-28 melanoma; 100 µM -90.7% | SK-MEL-2 melanoma; 100 µM -75.2% | EKVX NSCLC; 100 µM -86.5% | SN12C renal; 100 µM -86.4% | UO-31 renal; 100 µM -100% | TK-10 renal; 100 µM -96.7% | A498 renal; 100 µM -98.3% | MOLT-4 leukemia; 100 µM -47.4%
inactive: HCT-15 colon; 10 µM 62.5% | HT29 colon; 10 µM 59.4% | SNB-75 CNS; 10 µM 76.3% | SNB-19 CNS; 10 µM 102% | U251 CNS; 10 µM 75.9% | PC-3 prostate; 10 µM 66% | SK-MEL-5 melanoma; 10 µM 70% | UACC-62 melanoma; 10 µM 76.5% | LOX IMVI melanoma; 10 µM 62.4% | SK-MEL-28 melanoma; 10 µM 89.1% | SK-MEL-2 melanoma; 10 µM 93.3% | EKVX NSCLC; 10 µM 57.4% | SN12C renal; 10 µM 73% | UO-31 renal; 10 µM 47.2% | TK-10 renal; 10 µM 96.7% | ACHN renal 80.5% | A498 renal; 10 µM 78.6% | MOLT-4 leukemia; 10 µM 54%

CCCN1C(=O)/C(=c2\sc3n(c2=O)C2C(NN=3)N(CC)C(=O)N2CC)c2ccccc21 (configuration not stated)
active: HT29 colon; 10 µM unless noted 3.33% | A498 renal; 10 µM unless noted 5.22%
inactive: HCT-15 colon; 10 µM unless noted 12.5% | SNB-75 CNS; 10 µM unless noted 17.2% | SNB-19 CNS; 10 µM unless noted 27.7% | U251 CNS; 10 µM unless noted 17.6% | PC-3 prostate; 10 µM unless noted 32.9% | SK-MEL-5 melanoma; 10 µM unless noted 14.3% | UACC-62 melanoma; 10 µM unless noted 24.7% | LOX IMVI melanoma; 10 µM unless noted 17.1% | SK-MEL-28 melanoma; 10 µM unless noted 48.1% | SK-MEL-2 melanoma; 10 µM unless noted 55% | EKVX NSCLC; 10 µM unless noted 52.4% | SN12C renal; 10 µM unless noted 23.1% | UO-31 renal; 10 µM unless noted 33.6% | TK-10 renal; 10 µM unless noted 73.9% | ACHN renal 33.1% | CAKI-1 renal 33.8% | CCRF-CEM leukemia; 10 µM unless noted 13.6% | MOLT-4 leukemia; 10 µM unless noted 19.1%

Clc1ccc2c(NCCN3CCN(c4ccnc(N5CCCC5)n4)CC3)ccnc2c1
active: HCT-15 colon; 10 µM unless noted 0.29% | HT29 colon; 10 µM unless noted 6.82% | U251 CNS; 10 µM unless noted 6.81% | SK-MEL-5 melanoma; 10 µM unless noted -16.8% | UACC-62 melanoma; 10 µM unless noted -29.5% | LOX IMVI melanoma; 10 µM unless noted -70.1% | SK-MEL-28 melanoma; 10 µM unless noted -17.6%
inactive: SNB-75 CNS; 10 µM unless noted 90.7% | SNB-19 CNS; 10 µM unless noted 53.7% | PC-3 prostate; 10 µM unless noted 58.6% | SK-MEL-2 melanoma; 10 µM unless noted 92.4% | EKVX NSCLC; 10 µM unless noted 63% | SN12C renal; 10 µM unless noted 57.2% | UO-31 renal; 10 µM unless noted 25.8% | TK-10 renal; 10 µM unless noted 52.5% | ACHN renal 55.6% | CAKI-1 renal 27.7% | A498 renal; 10 µM unless noted 51.5% | CCRF-CEM leukemia; 10 µM unless noted 51.1% | MOLT-4 leukemia; 10 µM unless noted 47.2%
